In PubChem BioAssay (NCATS):
Inconclusive results are not listed. Values without a mark were called inactive. The source made the active and inactive calls. Calls follow the shape of the dose curve; as a rule, active = well fitted inhibition curve with a large enough effect; inconclusive = small, poorly fitted or top-dose-only effect; inactive = no such curve, though single readings can be large or run the other way.

Experiment: qHTS for Inhibitors of the Aldehyde Dehydrogenase Family (ALDH1A2, ALDH1A3, ALDH2, ALDH3A1) (AID 2061307); also: nearly all actives have a fitted effect of over 50% in size; as to Potency: test system not described further here
Details: ALDH inhibition qHTS; series mostly up to 50.3 µM; activity change, negative = inhibition: at the top concentration
% is scaled to controls: 0 for no effect and ±100 for the full control effect; potency is read from the fitted curve at half-maximal effect.

| SMILES | Potency | activity change, negative = inhibition [%] |
| --- | --- | --- |
| O=S(=O)(c1ccccc1)N1CCN(c2nc(-c3ccc(Br)cc3)cs2)CC1 | 7.98 µM (active) |  |
| N#Cc1c(-c2cccc(Cl)c2)no[n+]1[O-] | 12.7 µM (active) |  |
| Cc1cc(-c2nnc3n2CCCC3)c(C)n1-c1ccccc1 |  | -13.9 |
| Cc1ccnc(CC(=S)N2CCN(c3cccc(C(F)(F)F)c3)CC2)c1 | 10 µM (active) |  |
| CCOc1ccc(CCNC(=O)c2cc3c(s2)CCC3)cc1OCC |  | -90.6 |
| O=C(Nc1nc(-c2ccccc2)cs1)c1ccncc1NS(=O)(=O)c1ccc(Cl)cc1 | 25.2 µM (active) |  |
| COc1ccc(C2Nc3ccccc3C(=O)N2CCc2ccc(Cl)cc2Cl)cc1COc1ccc(NC(C)=O)cc1 (stereo not given) | 3.57 µM (active) |  |
| CN(C)CCCNc1ccc(NC(=O)c2cccs2)cn1 |  | 0 |
| COc1cc2ncnc(N(C)Cc3csc(C)n3)c2cc1-c1ccc2c(c1)OCO2 |  | -4.92 |
| Cc1cc(-c2nnc3n2CCCCC3)c(C)n1-c1ccc(Cl)c(Cl)c1 |  | -0.977 |
| Cc1cnc(-c2ccccc2C2COC2)nc1NCc1ccc(-n2ccnn2)cc1 |  | 0.628 |
| COc1ccc(C2Nc3ccccc3C(=O)N2CCc2ccccc2)cc1COc1ccc(NC(C)=O)cc1 (stereo not given) | 5.65 µM (active) |  |
| CCCCN(C)C(=O)Cn1nc(-c2ccc(Cl)cc2)ccc1=O |  | -13.6 |
| Nc1ccccc1OC1=NS(=O)(=O)c2ccccc21 |  | 12 |
| FC(F)(F)c1ccc(-c2ccc(CNc3nc(-c4ccccc4C(F)(F)F)nc4ccccc34)cc2)cn1 | 8.91 µM (active) |  |
| O=C([C@H](Cc1ccc(O[S+](=O)([O-])c2cccnc2)cc1)N[S+](=O)([O-])c1cccc2cnccc12)N1CCN(c2ccccc2)CC1 |  | 0 |
| COc1ccc(NC(=O)CN(C)C(=O)c2cc3c(s2)CCC3)cc1 |  | -2.32 |
| O=C([C@H](Cc1ccc(O[S+](=O)([O-])c2cccnc2)cc1)N[S+](=O)([O-])c1ccccn1)N1CCN(c2ccccc2)CC1 | 15.8 µM (active) |  |
| COc1ccc(C2=Nn3c(nnc3-c3ccc(OC)cc3)SC2)cc1 | 7.98 µM (active) |  |
| CN(CC(=O)O)c1ncnc2ccc(-c3ccc4c(c3)OCO4)cc12 |  | -23.8 |

| SMILES | Potency | activity change, negative = inhibition [%] |
| --- | --- | --- |
| CN(C)CCCNC(=O)c1ccc(-c2cnc3c(O)cccc3c2)cc1 |  | 9.79 |
| COc1ccc(C2=Nn3c(nnc3-c3cccc(OC)c3OC)SC2)c(OC)c1 | 2 µM (active) |  |
| COc1ccc(C2=Nn3c(nnc3-c3cc(OC)ccc3OC)SC2)cc1 | 20 µM (active) |  |
| N#Cc1nc(Nc2cccc(Cl)c2)nc(NC2CCCC2)n1 | 0.708 µM (active) |  |
| O=[S+]([O-])(Nc1ccc(-c2nc3ccccc3[nH]2)cc1)c1ccc2c(c1)OCO2 |  | -21.1 |
| O=C(Nc1cncc(Cc2ccccc2)c1)c1ccc(-c2cccc([N+](=O)[O-])c2)o1 | 1.27 µM (active) |  |
| CSc1ccc(-c2cnc(N3CCC(C(N)=O)CC3)s2)cc1 | 3.18 µM (active) |  |
| O=C(O)C1CCN(c2ncc(-c3ccc4c(c3)OCCCO4)s2)CC1 | 1.52 µM (active) |  |
| CCOC(=O)c1ccc(-n2cccc2/C=C2\NC(=O)NC2=O)cc1 |  | -28.4 |
| O=C(NCCCCc1ccccc1)C1CCN(c2nc(-c3ccc(Br)cc3)cs2)CC1 | 3.57 µM (active) |  |
| O=C(CN1C(=O)N/C(=C\c2cn(-c3cccc(C(=O)O)c3)cn2)C1=O)Nc1ccccc1Cl |  | 1.16 |
| Cc1nc(-c2ccccc2)oc1-c1ccc2ncnc(NCc3ncc[nH]3)c2c1 |  | -19.1 |
| Cc1cc(C)nc(NC(=S)N2CC3CN(c4ncc(C(F)(F)F)cc4Cl)CC3C2)c1 (stereo not given) |  | -12.8 |
| FC(F)Oc1ccc(C2=Nn3c(nnc3-c3ccccc3C(F)(F)F)SC2)cc1OCC1CC1 | 2.83 µM (active) |  |
| O=C(Nc1nc(-c2ccccc2)cs1)c1ccncc1NS(=O)(=O)c1ccccc1Cl | 22.5 µM (active) |  |
| COc1ccc(C2Nc3ccccc3C(=O)N2Cc2ccco2)cc1COc1ccc(NC(C)=O)cc1 (stereo not given) |  | -5.09 |
| Cc1[nH]c2ccccc2c1C1=C(NCCc2ccc(F)cc2)C(=O)N(C)C1=O | 0.896 µM (active) |  |
| N#Cc1nc(Nc2ccc3ccccc3c2)nc(NC2CCCC2)n1 |  | -20.3 |
| O=C(Nc1nc(-c2ccccc2)cs1)c1ccncc1NS(=O)(=O)c1ccc2ccccc2c1 | 2.51 µM (active) |  |
| CN1CCN(c2ccc(Nc3nn4c(=O)c5ccccc5nc4s3)cc2)CC1 |  | -17.4 |
